# Assay results from the supplement of paper PMC11006884.
# The full data set covers some 6,500 targets. This sample favours those with a hit. About 2% of all pairs of compound and target were hits. A number with no mark means an inactive call.
# Compound: COC(=O)C#Cc1ccccc1 [methyl 3-phenylpropiolate]
# Test: log2 ratio of iodoacetamide-alkyne labeling of the cysteine site, DMSO over compound (competition); higher = stronger covalent engagement of the cysteine by the compound, active = 1 or more
# Settings: 500 µM; treatment time 1 h; system: HEK293T cell lysate
# Outline: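 Three replicates, each with duplicate channels, were prepared from HEK293T lysate (2 mg/mL) treated with vehicle or electrophile at 500 µM for 1 h at ambient temperature. Iodoacetamide alkyne was then applied for 1 h, and samples were clicked to sCIP-TMT reagents, pooled, trypsin-digested overnight at 37 °C, enriched on streptavidin, acid-eluted and analysed on Orbitrap Eclipse LC-MS/MS with FAIMS, with FragPipe quantification. The log2 competition ratio per cysteine is the mean control-channel divided by the mean compound-channel reporter intensity. Cysteines quantified in only one replicate were left out.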
# UniProt O00410, sequence (O00410 whole entry, looked up): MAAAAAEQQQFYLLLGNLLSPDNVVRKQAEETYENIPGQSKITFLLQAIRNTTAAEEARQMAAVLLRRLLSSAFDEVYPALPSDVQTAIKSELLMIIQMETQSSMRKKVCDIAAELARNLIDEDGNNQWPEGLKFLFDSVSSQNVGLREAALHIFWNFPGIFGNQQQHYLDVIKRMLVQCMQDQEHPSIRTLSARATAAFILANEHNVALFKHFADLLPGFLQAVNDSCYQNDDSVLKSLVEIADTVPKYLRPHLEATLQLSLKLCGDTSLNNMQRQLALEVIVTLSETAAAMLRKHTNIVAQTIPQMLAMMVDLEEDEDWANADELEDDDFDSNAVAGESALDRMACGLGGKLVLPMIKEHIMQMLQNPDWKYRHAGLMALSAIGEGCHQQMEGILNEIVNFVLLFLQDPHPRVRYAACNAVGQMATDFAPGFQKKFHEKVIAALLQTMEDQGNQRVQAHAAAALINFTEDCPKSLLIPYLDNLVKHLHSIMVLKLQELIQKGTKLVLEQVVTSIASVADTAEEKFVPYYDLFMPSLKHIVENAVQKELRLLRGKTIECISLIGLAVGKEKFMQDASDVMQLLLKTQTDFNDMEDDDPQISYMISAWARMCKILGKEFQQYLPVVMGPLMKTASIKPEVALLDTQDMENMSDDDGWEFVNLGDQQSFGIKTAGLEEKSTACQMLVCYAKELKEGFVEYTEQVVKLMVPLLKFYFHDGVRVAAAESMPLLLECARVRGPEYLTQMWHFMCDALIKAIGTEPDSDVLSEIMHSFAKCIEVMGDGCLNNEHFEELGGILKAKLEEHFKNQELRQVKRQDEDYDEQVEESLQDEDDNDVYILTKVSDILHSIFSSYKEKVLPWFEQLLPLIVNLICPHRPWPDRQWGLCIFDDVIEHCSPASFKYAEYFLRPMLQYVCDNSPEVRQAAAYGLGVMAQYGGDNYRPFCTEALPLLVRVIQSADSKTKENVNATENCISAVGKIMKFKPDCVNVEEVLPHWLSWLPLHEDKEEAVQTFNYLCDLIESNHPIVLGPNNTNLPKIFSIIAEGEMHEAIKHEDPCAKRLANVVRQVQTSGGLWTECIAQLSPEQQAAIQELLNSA
# UniProt O75976, sequence (O75976 whole entry): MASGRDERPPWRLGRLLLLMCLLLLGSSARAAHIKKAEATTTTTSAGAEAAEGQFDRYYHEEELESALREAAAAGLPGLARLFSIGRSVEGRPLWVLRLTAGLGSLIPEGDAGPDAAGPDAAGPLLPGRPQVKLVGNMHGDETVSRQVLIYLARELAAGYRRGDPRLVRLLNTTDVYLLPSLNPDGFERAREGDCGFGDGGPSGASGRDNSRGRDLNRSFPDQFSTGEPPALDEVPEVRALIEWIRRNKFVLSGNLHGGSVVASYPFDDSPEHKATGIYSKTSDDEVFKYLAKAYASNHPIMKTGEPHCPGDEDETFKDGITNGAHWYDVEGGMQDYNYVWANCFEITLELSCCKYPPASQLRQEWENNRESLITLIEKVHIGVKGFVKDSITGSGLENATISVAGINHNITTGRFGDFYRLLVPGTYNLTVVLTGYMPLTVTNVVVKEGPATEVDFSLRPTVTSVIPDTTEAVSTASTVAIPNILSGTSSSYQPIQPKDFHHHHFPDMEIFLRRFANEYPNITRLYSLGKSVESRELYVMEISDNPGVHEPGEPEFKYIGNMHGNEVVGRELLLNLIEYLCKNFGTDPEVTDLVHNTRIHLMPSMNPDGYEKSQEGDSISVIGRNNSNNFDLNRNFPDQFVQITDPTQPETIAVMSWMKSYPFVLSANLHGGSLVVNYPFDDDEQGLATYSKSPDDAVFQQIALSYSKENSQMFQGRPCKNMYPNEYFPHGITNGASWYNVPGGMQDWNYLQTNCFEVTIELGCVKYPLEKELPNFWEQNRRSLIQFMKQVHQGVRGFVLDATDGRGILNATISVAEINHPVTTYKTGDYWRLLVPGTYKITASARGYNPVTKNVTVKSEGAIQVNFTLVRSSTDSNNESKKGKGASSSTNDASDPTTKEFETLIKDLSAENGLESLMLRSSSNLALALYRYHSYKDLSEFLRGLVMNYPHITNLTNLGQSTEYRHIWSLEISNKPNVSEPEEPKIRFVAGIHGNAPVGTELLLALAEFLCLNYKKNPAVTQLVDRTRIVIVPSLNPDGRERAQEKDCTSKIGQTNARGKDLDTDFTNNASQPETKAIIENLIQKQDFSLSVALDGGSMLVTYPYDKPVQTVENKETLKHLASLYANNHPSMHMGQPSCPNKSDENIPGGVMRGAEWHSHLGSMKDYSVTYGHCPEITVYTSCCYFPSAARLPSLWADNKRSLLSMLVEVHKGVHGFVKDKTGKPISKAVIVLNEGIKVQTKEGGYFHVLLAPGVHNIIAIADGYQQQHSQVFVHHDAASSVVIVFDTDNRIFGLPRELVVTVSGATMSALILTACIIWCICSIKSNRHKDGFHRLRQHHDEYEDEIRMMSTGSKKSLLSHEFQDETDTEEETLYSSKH
# UniProt O14727, sequence (O14727 whole entry, looked up): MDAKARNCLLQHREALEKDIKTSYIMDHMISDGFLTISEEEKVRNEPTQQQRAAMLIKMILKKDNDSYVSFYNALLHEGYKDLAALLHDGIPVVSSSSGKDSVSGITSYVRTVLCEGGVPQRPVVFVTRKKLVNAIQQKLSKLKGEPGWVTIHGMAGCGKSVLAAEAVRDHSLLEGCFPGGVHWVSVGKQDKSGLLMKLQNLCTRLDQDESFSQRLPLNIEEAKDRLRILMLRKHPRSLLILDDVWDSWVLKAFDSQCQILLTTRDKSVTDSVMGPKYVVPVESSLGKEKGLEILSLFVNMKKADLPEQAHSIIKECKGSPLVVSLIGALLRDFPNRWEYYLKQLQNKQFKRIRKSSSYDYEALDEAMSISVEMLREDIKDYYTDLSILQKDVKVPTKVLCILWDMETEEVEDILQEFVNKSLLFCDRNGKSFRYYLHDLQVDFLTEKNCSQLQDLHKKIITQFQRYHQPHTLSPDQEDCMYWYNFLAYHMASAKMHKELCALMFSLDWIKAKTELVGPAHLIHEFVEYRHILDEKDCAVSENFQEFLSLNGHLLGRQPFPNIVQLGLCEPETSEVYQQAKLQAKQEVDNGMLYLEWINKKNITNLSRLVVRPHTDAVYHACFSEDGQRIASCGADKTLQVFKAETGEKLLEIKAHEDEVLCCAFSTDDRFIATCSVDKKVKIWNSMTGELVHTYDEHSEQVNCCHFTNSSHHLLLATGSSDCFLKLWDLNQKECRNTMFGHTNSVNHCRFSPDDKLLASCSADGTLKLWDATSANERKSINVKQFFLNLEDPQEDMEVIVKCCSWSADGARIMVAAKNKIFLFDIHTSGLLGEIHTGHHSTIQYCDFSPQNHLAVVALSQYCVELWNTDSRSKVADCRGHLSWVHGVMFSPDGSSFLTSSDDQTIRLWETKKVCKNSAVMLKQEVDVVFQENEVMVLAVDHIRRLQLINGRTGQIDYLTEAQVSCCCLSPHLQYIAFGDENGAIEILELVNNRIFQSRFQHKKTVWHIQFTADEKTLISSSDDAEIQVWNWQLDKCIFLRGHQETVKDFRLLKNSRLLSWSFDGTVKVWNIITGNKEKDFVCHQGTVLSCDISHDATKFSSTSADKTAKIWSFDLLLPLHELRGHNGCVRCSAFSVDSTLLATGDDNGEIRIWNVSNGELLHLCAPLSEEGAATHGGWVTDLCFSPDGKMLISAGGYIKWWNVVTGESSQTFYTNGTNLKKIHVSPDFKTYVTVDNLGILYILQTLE
# UniProt O14641, sequence (O14641 whole entry, looked up): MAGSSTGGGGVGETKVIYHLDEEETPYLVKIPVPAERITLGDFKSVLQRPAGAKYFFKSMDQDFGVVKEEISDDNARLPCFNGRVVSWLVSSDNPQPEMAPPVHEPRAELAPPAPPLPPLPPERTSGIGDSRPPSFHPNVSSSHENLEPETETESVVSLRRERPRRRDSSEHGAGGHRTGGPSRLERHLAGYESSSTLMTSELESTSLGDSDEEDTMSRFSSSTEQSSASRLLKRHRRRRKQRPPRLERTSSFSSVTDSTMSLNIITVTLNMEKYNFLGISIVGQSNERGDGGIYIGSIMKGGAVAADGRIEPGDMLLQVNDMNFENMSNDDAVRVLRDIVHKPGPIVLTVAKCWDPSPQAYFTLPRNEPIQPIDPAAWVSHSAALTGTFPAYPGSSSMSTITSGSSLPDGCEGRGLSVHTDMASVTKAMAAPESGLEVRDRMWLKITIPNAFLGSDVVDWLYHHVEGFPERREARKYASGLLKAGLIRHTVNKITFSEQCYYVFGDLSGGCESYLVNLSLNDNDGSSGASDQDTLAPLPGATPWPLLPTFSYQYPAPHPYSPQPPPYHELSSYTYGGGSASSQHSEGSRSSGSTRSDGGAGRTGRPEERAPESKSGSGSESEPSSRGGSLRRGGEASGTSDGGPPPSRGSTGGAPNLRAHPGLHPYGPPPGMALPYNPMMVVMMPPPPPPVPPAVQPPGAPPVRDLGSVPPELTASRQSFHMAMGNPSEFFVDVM
# UniProt O00231, sequence (O00231 whole entry): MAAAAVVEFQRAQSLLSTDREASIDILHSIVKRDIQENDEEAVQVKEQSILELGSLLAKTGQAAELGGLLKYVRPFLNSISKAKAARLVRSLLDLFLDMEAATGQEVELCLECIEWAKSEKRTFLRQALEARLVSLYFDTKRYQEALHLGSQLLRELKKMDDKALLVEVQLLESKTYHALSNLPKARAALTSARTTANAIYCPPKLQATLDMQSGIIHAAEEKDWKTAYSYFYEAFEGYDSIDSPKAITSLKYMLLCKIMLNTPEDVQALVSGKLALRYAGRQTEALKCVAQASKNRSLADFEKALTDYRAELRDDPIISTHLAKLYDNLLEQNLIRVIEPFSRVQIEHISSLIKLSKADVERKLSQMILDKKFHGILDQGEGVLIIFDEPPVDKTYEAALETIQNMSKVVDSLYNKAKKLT
# UniProt O75607, sequence (O75607 whole entry, looked up): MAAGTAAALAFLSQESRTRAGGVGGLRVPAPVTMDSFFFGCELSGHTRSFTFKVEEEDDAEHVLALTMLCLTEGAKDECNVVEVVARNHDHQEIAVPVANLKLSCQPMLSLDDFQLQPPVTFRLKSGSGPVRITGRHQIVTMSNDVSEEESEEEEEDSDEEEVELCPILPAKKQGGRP
row,Target,log2 ratio of iodoacetamide-alkyne labeling
1,DVL2 C412 (UniProt O14641),0.134
2,AP3D1 C137 (UniProt O14617),0.262
3,APAF1 C115 (UniProt O14727),0.288
4,PSIP1 C204 (UniProt O75475),0.31
5,XPO1 C164 (UniProt O14980),-0.00596
6,PSMD11 C289 (UniProt O00231),0.253
7,POLRMT C119 (UniProt O00411),1.22 (active)
8,ANKRD17 C210 (UniProt O75179),0.398
9,TBC1D4 C1277 (UniProt O60343),0.374
10,PGRMC2 C159 (UniProt O15173),0.159
11,DKC1 C74 (UniProt O60832),0.427
12,HTATSF1 C462 (UniProt O43719),1.14 (active)
13,AKAP8 C275 (UniProt O43823),1.06 (active)
14,NVL C391 (UniProt O15381),0.0922
15,UniProt O94822_C498,0.086
16,O15320_C147 (UniProt Q96PC5+O15320),-0.197
17,UniProt O00567_C52,0.482
18,UniProt O75947_C101,0.98
19,PHGDH C369 (UniProt O43175),1.78 (active)
20,DDX3X C128 (UniProt O00571),0.406
21,NVL C626 (UniProt O15381),0.651
22,HEXIM1 C79 (UniProt O94992),1.3 (active)
23,UniProt O14628_C178,1.09 (active)
24,UniProt O94822_C186,-0.317
25,TMEM189 C21 (UniProt A5PLL7),1.52 (active)
26,UniProt O75153_C153,0.605

row,Target,log2 ratio of iodoacetamide-alkyne labeling
1,GTPBP1 C669 (UniProt O00178),1.13 (active)
2,POM121C C438 (UniProt A8CG34),1.04 (active)
3,OGT C620 (UniProt O15294),1.35 (active)
4,USO1 C303 (UniProt O60763),0.712
5,TRAFD1 C476 (UniProt O14545),1.55 (active)
6,PGP C297 (UniProt A6NDG6),1.17 (active)
7,SASH1 C406 (UniProt O94885),1.19 (active)
8,NUP155 C704 (UniProt O75694),0.168
9,NMT2 C104 (UniProt O60551),0.453
10,NKRF C37 (UniProt O15226),1.02 (active)
11,RIPK2 C414 (UniProt O43353),1.35 (active)
12,HEXIM1 C84 (UniProt O94992),1.3 (active)
13,PJA2 C224 (UniProt O43164),0.22
14,IPO5 C750 (UniProt O00410),0.168
15,UniProt O75153_C88,0.201
16,EXOC5 C111 (UniProt O00471),0.297
17,PRKRA C106 (UniProt O75569),1.07 (active)
18,SF3B1 C1059 (UniProt O75533),0.247
19,HEXIM1 C18 (UniProt O94992),0.398
20,CD3EAP C107 (UniProt O15446),0.723
21,IDH3B C233 (UniProt O43837),0.394
22,VPS4B C240 (UniProt O75351),0.188
23,UniProt O43929_C16,0.153
24,EIF5B C853 (UniProt O60841),1 (active)
25,WDR46 C456 (UniProt O15213),0.493
26,DNM1L C367 (UniProt O00429),0.986

row,Target,log2 ratio of iodoacetamide-alkyne labeling
1,PPFIA2 C143 (UniProt O75334),-0.214
2,UniProt O75528_C7,1.05 (active)
3,UniProt O43598_C26,0.038
4,TMEM189 C22 (UniProt A5PLL7),1.52 (active)
5,SIVA1 C6 (UniProt O15304),1.88 (active)
6,DNM1L C446 (UniProt O00429),0.102
7,HTATSF1 C471 (UniProt O43719),1.14 (active)
8,POLRMT C925 (UniProt O00411),-0.0567
9,CPD C582 (UniProt O75976),0.145
10,SART1 C645 (UniProt O43290),0.0232
11,EIF5B C720 (UniProt O60841),0.266
12,PCF11 C1534 (UniProt O94913),0.259
13,NPM3 C105 (UniProt O75607),0.636
14,RECQL5 C664 (UniProt O94762),1.47 (active)
15,ZZEF1 C2466 (UniProt O43149),-0.132
16,UniProt O95071_C2267,0.736
17,PMPCB C419 (UniProt O75439),0.112
18,TBC1D4 C6 (UniProt O60343),0.373
19,WASL C431 (UniProt O00401),1.06 (active)
20,UniProt O00567_C211,1.14 (active)
21,FLNB C660 (UniProt O75369),0.476
22,PFAS C1285 (UniProt O15067),1.36 (active)
23,UniProt O75153_C1196,0.492
24,ANKRD17 C58 (UniProt O75179),1.35 (active)
25,SF3B1 C677 (UniProt O75533),0.316
